Residues, ends and D or L forms follow the SMILES beside them. *: point of attachment. Cbz = O=C(OCc1ccccc1)*; CH2F = FC*

What is called ΔTm is the change in melting temperature against a reference sample.

Common to all, as to settings: Compound concentration 20.0 uM
Experiment [1] addresses Tyrosine-protein kinase ABL1 (Homo sapiens) (UniProt P00519).
The target of experiment [2] is Bromodomain-containing protein 4 (Homo sapiens) (UniProt O60885).
Experiment [3] concerns the target Cyclin-dependent kinase 2 (Homo sapiens) (UniProt P24941).
Experiment [4] concerns the target Casein kinase I isoform delta (Homo sapiens) (UniProt P48730).
Experiment [5] addresses Glycogen synthase kinase-3 beta (Homo sapiens) (UniProt P49841).
Experiment [6] deals with Mitogen-activated protein kinase 1 (Homo sapiens) (UniProt P28482).
For experiment [7], the target named is T1, Aurora kinase A (Homo sapiens) (UniProt O14965).
T1 sequence (whole entry): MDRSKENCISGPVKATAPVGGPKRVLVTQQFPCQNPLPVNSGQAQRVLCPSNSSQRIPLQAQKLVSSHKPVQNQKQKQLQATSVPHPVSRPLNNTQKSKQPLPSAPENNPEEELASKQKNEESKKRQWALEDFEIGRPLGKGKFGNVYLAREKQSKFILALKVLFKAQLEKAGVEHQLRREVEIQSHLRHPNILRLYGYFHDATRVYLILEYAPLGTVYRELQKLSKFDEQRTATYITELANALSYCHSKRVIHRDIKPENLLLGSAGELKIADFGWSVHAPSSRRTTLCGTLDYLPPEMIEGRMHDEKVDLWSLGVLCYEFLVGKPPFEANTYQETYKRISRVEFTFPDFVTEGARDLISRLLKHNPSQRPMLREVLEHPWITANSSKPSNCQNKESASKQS

Experiment [8] concerns the target T2, Transcription intermediary factor 1-alpha (Homo sapiens) (UniProt O15164).
T2 sequence (whole entry): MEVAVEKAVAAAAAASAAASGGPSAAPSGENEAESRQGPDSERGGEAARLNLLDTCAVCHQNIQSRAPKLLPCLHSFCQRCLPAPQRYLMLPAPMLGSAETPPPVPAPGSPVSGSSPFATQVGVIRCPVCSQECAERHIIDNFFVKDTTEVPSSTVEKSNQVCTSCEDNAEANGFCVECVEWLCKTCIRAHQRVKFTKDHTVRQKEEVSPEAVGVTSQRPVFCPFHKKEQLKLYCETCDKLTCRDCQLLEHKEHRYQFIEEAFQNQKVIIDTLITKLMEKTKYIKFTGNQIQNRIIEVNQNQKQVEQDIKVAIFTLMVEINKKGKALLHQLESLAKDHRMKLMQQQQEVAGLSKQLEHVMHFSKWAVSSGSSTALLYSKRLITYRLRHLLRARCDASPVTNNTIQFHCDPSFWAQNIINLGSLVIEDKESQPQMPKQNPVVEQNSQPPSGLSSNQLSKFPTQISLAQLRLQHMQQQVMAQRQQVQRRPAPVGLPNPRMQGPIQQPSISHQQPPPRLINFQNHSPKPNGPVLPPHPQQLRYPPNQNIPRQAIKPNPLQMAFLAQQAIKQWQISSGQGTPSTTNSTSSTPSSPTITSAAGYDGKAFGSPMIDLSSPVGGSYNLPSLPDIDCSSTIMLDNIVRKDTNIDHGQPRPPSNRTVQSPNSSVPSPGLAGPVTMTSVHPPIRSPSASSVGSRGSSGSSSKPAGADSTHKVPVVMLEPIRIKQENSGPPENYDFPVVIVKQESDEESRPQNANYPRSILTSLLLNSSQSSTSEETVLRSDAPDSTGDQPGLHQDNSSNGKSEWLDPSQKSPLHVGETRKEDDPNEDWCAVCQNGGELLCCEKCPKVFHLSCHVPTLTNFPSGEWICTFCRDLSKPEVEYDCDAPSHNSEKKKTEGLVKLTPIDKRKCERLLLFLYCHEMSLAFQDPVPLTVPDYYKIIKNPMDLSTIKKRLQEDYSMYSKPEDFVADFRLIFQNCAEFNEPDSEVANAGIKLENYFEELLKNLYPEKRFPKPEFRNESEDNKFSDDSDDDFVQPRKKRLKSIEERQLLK

Sequence of Mitogen-activated protein kinase 1 (Homo sapiens) (P28482 whole entry): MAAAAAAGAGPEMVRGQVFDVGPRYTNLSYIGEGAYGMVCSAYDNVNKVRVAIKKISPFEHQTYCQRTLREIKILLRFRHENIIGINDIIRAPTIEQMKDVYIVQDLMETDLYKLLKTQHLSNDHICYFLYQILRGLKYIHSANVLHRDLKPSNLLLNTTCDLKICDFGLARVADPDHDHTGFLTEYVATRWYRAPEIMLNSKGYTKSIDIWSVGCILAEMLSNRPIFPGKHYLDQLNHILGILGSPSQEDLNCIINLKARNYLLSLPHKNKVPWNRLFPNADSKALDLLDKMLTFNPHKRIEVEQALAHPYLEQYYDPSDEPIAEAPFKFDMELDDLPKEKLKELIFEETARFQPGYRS
Sequence of Tyrosine-protein kinase ABL1 (Homo sapiens) (P00519 whole entry): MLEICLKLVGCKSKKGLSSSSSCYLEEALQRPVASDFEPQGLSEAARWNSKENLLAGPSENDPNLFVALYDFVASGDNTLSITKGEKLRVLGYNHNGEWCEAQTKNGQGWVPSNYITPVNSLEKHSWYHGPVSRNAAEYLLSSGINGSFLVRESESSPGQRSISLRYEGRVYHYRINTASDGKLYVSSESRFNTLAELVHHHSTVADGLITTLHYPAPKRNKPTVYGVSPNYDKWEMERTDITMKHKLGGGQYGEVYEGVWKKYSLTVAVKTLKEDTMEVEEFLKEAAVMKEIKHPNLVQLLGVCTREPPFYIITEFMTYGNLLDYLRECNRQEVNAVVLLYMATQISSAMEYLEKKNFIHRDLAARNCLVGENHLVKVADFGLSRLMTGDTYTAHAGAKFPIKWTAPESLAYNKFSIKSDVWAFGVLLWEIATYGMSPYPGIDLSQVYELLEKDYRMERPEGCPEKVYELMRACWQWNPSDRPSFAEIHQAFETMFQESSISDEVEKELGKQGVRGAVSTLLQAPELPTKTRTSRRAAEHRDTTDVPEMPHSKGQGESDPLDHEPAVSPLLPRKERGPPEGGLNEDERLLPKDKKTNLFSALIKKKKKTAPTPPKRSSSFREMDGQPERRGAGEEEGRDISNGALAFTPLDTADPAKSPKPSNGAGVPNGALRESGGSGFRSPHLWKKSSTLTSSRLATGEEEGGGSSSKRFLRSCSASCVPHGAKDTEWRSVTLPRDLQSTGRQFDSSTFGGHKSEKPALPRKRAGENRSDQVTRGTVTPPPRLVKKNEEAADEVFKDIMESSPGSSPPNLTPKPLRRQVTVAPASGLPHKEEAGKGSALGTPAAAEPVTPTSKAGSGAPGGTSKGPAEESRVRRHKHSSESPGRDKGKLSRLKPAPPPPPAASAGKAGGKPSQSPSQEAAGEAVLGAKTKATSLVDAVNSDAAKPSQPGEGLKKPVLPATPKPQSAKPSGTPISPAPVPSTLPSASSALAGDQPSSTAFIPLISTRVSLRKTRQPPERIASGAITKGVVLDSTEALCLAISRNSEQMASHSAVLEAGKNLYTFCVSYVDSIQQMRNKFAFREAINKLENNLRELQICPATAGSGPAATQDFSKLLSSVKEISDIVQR
Sequence of Casein kinase I isoform delta (Homo sapiens) (P48730 whole entry, looked up, canonical isoform): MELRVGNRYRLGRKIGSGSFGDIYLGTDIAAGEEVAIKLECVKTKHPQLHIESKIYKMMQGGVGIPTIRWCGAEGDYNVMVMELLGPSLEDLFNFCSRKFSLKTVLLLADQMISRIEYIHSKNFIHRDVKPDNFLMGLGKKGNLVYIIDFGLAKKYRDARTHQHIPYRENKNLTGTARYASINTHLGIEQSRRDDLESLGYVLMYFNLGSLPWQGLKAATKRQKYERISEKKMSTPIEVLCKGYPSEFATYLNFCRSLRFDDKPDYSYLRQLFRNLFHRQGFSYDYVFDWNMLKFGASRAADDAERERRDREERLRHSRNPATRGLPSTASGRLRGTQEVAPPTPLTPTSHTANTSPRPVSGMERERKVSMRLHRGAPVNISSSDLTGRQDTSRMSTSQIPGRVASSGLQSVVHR
Sequence of Glycogen synthase kinase-3 beta (Homo sapiens) (P49841 whole entry, looked up): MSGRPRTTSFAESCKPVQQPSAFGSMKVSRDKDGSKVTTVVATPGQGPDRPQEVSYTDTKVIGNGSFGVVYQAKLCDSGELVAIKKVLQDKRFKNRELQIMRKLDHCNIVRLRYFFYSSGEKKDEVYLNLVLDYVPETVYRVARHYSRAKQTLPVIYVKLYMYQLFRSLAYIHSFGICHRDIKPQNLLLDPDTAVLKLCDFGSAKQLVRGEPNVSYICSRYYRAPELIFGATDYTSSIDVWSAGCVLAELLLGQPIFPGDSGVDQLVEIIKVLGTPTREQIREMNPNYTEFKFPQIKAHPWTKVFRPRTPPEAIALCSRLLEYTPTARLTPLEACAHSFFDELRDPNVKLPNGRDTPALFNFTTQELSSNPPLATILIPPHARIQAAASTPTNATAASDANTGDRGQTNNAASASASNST

On to `Cc1cc(C(=O)CN2CCC(O)CC2)c(C)n1-c1ccc(C#N)cc1`, for which the ΔTm in experiment [1] is 0.11 °C; in experiment [2] it was -2.81 °C; in experiment [3], -0.05 °C; in experiment [4], -0.34 °C; in experiment [5], -0.73 °C; in experiment [6], 0.01 °C. The ΔTm in experiment [7] was -2.48 °C; in experiment [8], -1.8 °C.

Regarding `O=C1CCc2cc(OCCCCc3nnnn3C3CCCCC3)ccc2N1`, the thermal shift (ΔTm) is 0.01 °C in experiment [1]; -0.81 °C in experiment [2]; -0.24 °C in experiment [3]; -0.48 °C in experiment [4]; -0.04 °C in experiment [5]; 0.01 °C in experiment [6]. In addition, the shift in melting temperature (ΔTm) is -1.24 °C in experiment [7] and -0.24 °C in experiment [8].

In the case of `O=CC1CCCN1C(=O)C1CCCN1C(=O)OCc1ccccc1` (stereo not drawn) (Cbz-Pro-Pro-aldehyde; configuration not given here), the thermal shift (ΔTm) is 0.3 °C in experiment [1]; -1.06 °C in experiment [2]; -0.15 °C in experiment [3]; 0.22 °C in experiment [4]; -0.2 °C in experiment [5]; 0.12 °C in experiment [6]. Moreover, the ΔTm in experiment [7] was -0.83 °C; in experiment [8], -0.47 °C.

As to `Cc1cc(S(C)(=O)=O)c(S(C)(=O)=O)cc1C(=O)NC(=N)N`, the ΔTm in experiment [1] is 0.73 °C; in experiment [2], -0.31 °C; in experiment [3], 0.23 °C; in experiment [4], -0.54 °C; in experiment [5], 0.15 °C; in experiment [6] it was 0.12 °C. Also, the results for the ΔTm in experiment [7] and in experiment [8] were -1.63 °C and 0.34 °C, respectively.

Consider `CC(C)c1c(-c2cnn(C(C)(C)C)c2)[nH]c2c(C#N)cnn2c1=O`, for which the ΔTm was 0.32 °C in experiment [1]; -1.11 °C in experiment [2]; 0.15 °C in experiment [3]; -0.24 °C in experiment [4]; 0.53 °C in experiment [5]; 0.3 °C in experiment [6]. Also, the results for the shift in melting temperature (ΔTm) in experiment [7] and in experiment [8] were -0.18 °C and 0.36 °C, respectively.

Turning to `CC(=O)N[C@@H](CC(=O)O)C(=O)N[C@@H](CCC(=O)O)C(=O)N[C@H](C(=O)N[C@H](C=O)CC(=O)O)C(C)C`, the ΔTm in experiment [1] is -0.28 °C; in experiment [2], -1.5 °C; in experiment [3], -0.58 °C; in experiment [4], -0.17 °C; in experiment [5], -0.28 °C; in experiment [6] it was -0.74 °C. In addition, the ΔTm in experiment [7] was -1.77 °C; in experiment [8], -1.09 °C.

As for `CC(C)(C)c1ccc(S(=O)(=O)NCc2ccc(C(=O)Nc3cccnc3)cc2)cc1`, the shift in melting temperature (ΔTm) was 0.45 °C in experiment [1]; -2.48 °C in experiment [2]; -0.13 °C in experiment [3]; -0.13 °C in experiment [4]; -1.45 °C in experiment [5]; 0.7 °C in experiment [6]. Besides, the ΔTm was -2.1 °C in experiment [7] and 0.99 °C in experiment [8].

Consider `O=C(O)Cn1nnc(-c2ccc(CN(CCCCOc3ccc(CN4CCCC4)cc3)CCc3ccccc3)cc2)n1`, for which the shift in melting temperature (ΔTm) was 0.12 °C in experiment [1]; -3.23 °C in experiment [2]; -1.15 °C in experiment [3]; 0.14 °C in experiment [4]; -0.71 °C in experiment [5]; -0.45 °C in experiment [6]. Further, the ΔTm is -2.88 °C in experiment [7] and -1.13 °C in experiment [8].

In the case of `Nc1cc(F)ccc1NC(=O)c1ccc(CNC(=O)/C=C/c2cccnc2)cc1`, the ΔTm in experiment [1] is 0.72 °C; in experiment [2], -1.97 °C; in experiment [3], -0.55 °C; in experiment [4], 0.17 °C; in experiment [5] it was -1.09 °C; in experiment [6] it was -3.81 °C. The shift in melting temperature (ΔTm) in experiment [7] is -0.25 °C; in experiment [8], -1.2 °C.

For the compound `O=C(c1ccc2c(ccn2-c2ccc(F)cc2)c1)N1CC(N2CCN(C(=O)c3nccs3)CC2)C1`, the ΔTm in experiment [1] is 0.62 °C; in experiment [2], -3.81 °C; in experiment [3], -1.22 °C; in experiment [4], -0.29 °C; in experiment [5], -1.59 °C; in experiment [6] it was 0 °C. Besides, the ΔTm in experiment [7] was -3.69 °C; in experiment [8], -0.34 °C.

As for `COC(=O)CC[C@H](NC(=O)[C@H](Cc1c[nH]c2ccccc12)NC(=O)OCc1ccccc1)C(=O)N[C@@H](Cc1cnc[nH]1)C(=O)N[C@@H](CC(=O)OC)C(=O)CF` (Cbz-WE(OMe)HD(OMe)-CH2F), the ΔTm in experiment [1] was 0.62 °C; in experiment [2], -1.63 °C; in experiment [3], 0.18 °C; in experiment [4], 0.21 °C; in experiment [5], -0.68 °C; in experiment [6], -0.1 °C. Further, the figures for the ΔTm in experiment [7] and in experiment [8] were -0.45 °C and -0.87 °C, respectively.

The values are drawn from ChEMBL document CHEMBL5724796, “Tm Shift (DSF) assay results for EUbOPEN Chemogenomics Library” (2024).
